The text below walks through data of PubChem BioAssay.

The nature of experiment [1]: rapamycin-like changes in RPL19A-GFP expression – cell-based, S. cerevisiae, multiplex flow cytometry, primary screen (AID 1862; in the data active = percent of DMSO control GFP below about 86%;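 note: lower values mimic rapamycin by blocking the RPL19A rise seen in DMSO cells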). The conditions noted are these: S. cerevisiae RPL19A-GFP strain, flow cytometry fluorescence, 3 h; at 10 µM; stronger effect = lower value.
A short description of experiment [2]: TOR pathway GLN3 branch reporter MEP2-GFP changes – S. cerevisiae, multiplex flow cytometry, primary screen (AID 1867;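 active = GFP response, as percent of the DMSO control, above the screen-wide mean plus 3 SD, about 139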;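 note: median GFP channel fluorescence of barcode-gated MEP2-GFP cells measured by flow cytometry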). The note with it: S. cerevisiae MEP2-GFP strain, 3 h, at 10 µM, stronger effect = higher value, 100% means same as DMSO wells.
A short description of experiment [3]: TOR pathway RTG branch CIT2 reporter changes – S. cerevisiae, GFP fusion, multiplex flow cytometry, primary screen (AID 1870;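 active = percent response above a set limit, the screen-wide mean plus 3 SD, cut at about 130% in these data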;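 note: barcoded CIT2-GFP strain pooled with four other GFP strains with rapamycin as positive control; median GFP fluorescence per well over plate mean of DMSO wells so 100% = DMSO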). The conditions noted are these: S. cerevisiae CIT2-GFP expression, 3 h, at 10 µM, stronger effect = higher value.
Experiment [4] is described as follows: TOR pathway LAP4-GFP level changes – S. cerevisiae, multiplex flow cytometry, primary screen (AID 1873;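 active = GFP signal, as percent of the solvent control, above the screen mean plus 3 SD, about 149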). The note with it: S. cerevisiae LAP4-GFP expression, 3 h, at 10 µM, stronger effect = higher value.
The nature of experiment [5]: yeast AGP1-GFP level changes, GLN3 branch – cell-based, multiplex flow cytometry, S. cerevisiae, primary screen (AID 1887;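 active = GFP signal above the screen-wide mean plus 3 SD, that is over about 124.5% of the solvent control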;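 note: AGP1-GFP fusion strain of S. cerevisiae within a five-strain barcoded multiplex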). The note with it: 3 h, at 10 µM, stronger effect = higher value.
Experiment [6] in a line: reduced mouse 2C T cell binding to pMHC/ICAM-1 vesicles – MLPCN validation set, flow cytometry, LFA-1/ICAM-1 modulator project, pilot screen (AID 2523;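 active = response below a set limit, under 55% cells CD8-positive and vesicle-bound, and CD8 cells' 90th-percentile brightness under 279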;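 for vesicle binding response: mean PE anti-B7-1 fluorescence of CD8+ cells relative to row control; 100% = QL9-loaded vesicles with DMSO vehicle in the same plate row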). The note with it: 2C mouse CD8+ T cells, at 7 µM, stronger effect = lower value; double positive events: measured here: CD8+/vesicle+ event percentage.
For experiment [7], the target named is Integrin beta-1 (Homo sapiens) + Integrin alpha-4 (Homo sapiens) (UniProt P13612+P05556). Kind of experiment: alpha4beta1 integrin LIBS antibody binding reduction – U937 cells, HUTS-21 mAb, flow cytometry, validation set, VLA-4 allosteric modulator project, pilot screen (AID 2674;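 active = inhibition above 50%, about 3 SD of the validation set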;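 note: antibody binding induced by the VLA-4 ligand LDV present at three times its Kd; 0% = LDV ligand with antibody and no compound and 100% = antibody without LDV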). The note with it: HUTS-21 LIBS mAb binding, at 6.7 µM, stronger effect = higher value, binding induced by LDV ligand.

Experiment [8] is described as follows: calorie-restriction mimetic ROS inhibitors, yeast – validation compound set, pilot screen (AID 2706;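 active = superoxide response below 65% of plate, a cut near 3 SD across the whole screen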;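 note: yeast exposed to compound for one week at 30 degrees C before staining; 100% = mean of all compound wells on the same plate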). The note with it: S. cerevisiae aging, superoxide DHE fluorescence; at 10 µM; stronger effect = lower value.
Experiment [9] concerns the target Beta-adrenergic receptor kinase 1 (Homo sapiens) (UniProt P25098). Kind of experiment: GRK2 binders displacing RNA aptamer, biochemical, validation, human GRK2, bead flow cytometry (AID 488806;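 active = aptamer binding inhibition above 30%, about 3 SD of noise from non-fluorescent compounds; inactive = inhibition at or below 30%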). The note with it: bead-bound GRK2, FAM-aptamer displacement, at 10 µM, stronger effect = higher value.
Experiment [10] has as its target Beta-2 adrenergic receptor (Homo sapiens) (UniProt P07550). Kind of experiment: agonist-induced loss of surface beta2AR – cell-based, FAP fluorogen, flow cytometry, validation set, pilot screen (AID 504459;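 active = percent response above 42, roughly 3 SD of non-fluorescent test compounds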;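 note: agonist-driven loss of surface beta2AR via internalization measured by FAP dye flow cytometry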). The conditions noted are these: Am2.2-beta2AR cells, at 10 µM, stronger effect = higher value.
Experiment [11] concerns the target AP-2 complex subunit beta (Homo sapiens) (UniProt P63010). Kind of experiment: beta-arrestin/AP2 interaction blockers – biochemical, validation set, GST-AP2 beads, flow cytometry, pilot screen (AID 504541;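 active = inhibition above 54%, about 3 SD of non-fluorescent compounds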;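 note: AP2 carries R879A mutation and is captured from E. coli lysate; bead-bound FITC arrestin peptide fluorescence measuring arrestin peptide binding to AP2; 0% = DMSO wells and 100% = excess unlabeled arrestin peptide control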). The note with it: FITC arrestin peptide, at 10 µM, stronger effect = higher value, AP2 beta2 appendage fragment, R879A mutant.
Experiment [12] can be described thus: cytosolic pH regulators acting via V-ATPase – S. cerevisiae, pHLuorin, HTS validation (AID 504600).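 Note: plate controls were DMSO for no effect and reference compound for full effect.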 The conditions noted are these: V-ATPase proton transport, at 10 µM, stronger effect = higher value.
Experiment [13] deals with anti-desmoglein-3 scFv antibody binding to human DSG3. Kind of experiment: blockers of pathogenic pemphigus antibody–desmoglein-3 binding – biochemical, validation compound set, bead-based, flow cytometry, pilot screen (AID 588368;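 active = binding below the plate cutoff, the plate median minus 3 SD, with a reading above zero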;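 note: signal is the median channel fluorescence of bead-bound GFP antibody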). The note with it: Protein G beads, DSG3-Fc, scFv-GFP binding, at 10 µM, stronger effect = lower value.
Experiment [14] in a line: Nile Red efflux blockade in pump-expressing yeast – validation compound set, multiplex, phenotypic, pilot screen (AID 588506;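 active = efflux inhibition above 0.42, the validation set average plus 4 SD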;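 note: Nile Red retained in cells so higher fluorescence means more efflux inhibition; 0 = negative control wells and 1 = enniatin B 25 µM full block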). The conditions noted are these: S. cerevisiae pump-expressing triplex, Nile Red efflux flow cytometry; at 10 µM; stronger effect = higher value; the pumps come from Candida albicans.
Experiment [15] has as its target ATP-binding cassette sub-family B member 6 (Homo sapiens) (UniProt Q9NP58). Kind of experiment: blockers of ABCB6-driven porphyrin uptake – K562-ABCB6 cells, flow cytometry, validation set, pilot screen (AID 588550;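 active = inhibition above the screen-wide mean plus 3 SD, about 51%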;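 note: 0% = DMSO wells and 100% = benzethonium chloride 70 µM positive control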). The conditions noted are these: K562-ABCB6 porphyrin accumulation, 1 h, at 10 µM, stronger effect = higher value.
Experiment [16] in a line: AML differentiation inducers, ER-HoxA9 marrow cells – cell-based, GFP/MAC1 double positive, flow cytometry, validation set, primary screen (AID 588685;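 active = differentiation response of at least 50%, scaled between solvent and reference control, from cells with both markers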;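 note: compound exposure lasts four days before antibody staining and flow analysis; 0% = DMSO wells and 100% = 5 µM fulvestrant positive control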). The note with it: stronger effect = higher value, normalized: vehicle 0, fulvestrant 100.

SMILES strings stand for the structures. Records with an inconclusive call do not appear. Active and inactive are the calls of the source. Cut-off read from the data, not from the text of the source, unless noted: active = response above about 15%; inactive = the rest.

ATP-binding cassette sub-family B member 6 (Homo sapiens), sequence (Q9NP58 whole entry, looked up): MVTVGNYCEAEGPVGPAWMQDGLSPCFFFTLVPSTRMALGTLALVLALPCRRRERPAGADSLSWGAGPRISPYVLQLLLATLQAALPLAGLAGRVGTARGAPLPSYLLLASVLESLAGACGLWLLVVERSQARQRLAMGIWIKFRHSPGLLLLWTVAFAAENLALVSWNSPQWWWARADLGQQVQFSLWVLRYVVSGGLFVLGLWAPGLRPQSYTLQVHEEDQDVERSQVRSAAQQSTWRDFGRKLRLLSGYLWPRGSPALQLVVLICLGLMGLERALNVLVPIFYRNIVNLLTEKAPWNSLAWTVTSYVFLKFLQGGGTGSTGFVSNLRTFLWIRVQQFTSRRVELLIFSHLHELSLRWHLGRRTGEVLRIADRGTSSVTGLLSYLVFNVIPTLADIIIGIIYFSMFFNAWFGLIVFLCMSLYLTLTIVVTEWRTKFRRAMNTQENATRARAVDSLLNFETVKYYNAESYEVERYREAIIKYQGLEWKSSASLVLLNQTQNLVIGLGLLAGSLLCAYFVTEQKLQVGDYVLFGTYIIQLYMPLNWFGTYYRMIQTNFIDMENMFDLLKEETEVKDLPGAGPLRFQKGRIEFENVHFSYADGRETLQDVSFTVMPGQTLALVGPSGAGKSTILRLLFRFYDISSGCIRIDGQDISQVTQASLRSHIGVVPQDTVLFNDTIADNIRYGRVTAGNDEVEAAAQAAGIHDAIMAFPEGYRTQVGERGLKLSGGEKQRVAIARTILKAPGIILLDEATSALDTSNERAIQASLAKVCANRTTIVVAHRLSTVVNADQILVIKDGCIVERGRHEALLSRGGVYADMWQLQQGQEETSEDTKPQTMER
AP-2 complex subunit beta (Homo sapiens), sequence (P63010 whole entry, looked up, the tested form may be a part, one chain of several): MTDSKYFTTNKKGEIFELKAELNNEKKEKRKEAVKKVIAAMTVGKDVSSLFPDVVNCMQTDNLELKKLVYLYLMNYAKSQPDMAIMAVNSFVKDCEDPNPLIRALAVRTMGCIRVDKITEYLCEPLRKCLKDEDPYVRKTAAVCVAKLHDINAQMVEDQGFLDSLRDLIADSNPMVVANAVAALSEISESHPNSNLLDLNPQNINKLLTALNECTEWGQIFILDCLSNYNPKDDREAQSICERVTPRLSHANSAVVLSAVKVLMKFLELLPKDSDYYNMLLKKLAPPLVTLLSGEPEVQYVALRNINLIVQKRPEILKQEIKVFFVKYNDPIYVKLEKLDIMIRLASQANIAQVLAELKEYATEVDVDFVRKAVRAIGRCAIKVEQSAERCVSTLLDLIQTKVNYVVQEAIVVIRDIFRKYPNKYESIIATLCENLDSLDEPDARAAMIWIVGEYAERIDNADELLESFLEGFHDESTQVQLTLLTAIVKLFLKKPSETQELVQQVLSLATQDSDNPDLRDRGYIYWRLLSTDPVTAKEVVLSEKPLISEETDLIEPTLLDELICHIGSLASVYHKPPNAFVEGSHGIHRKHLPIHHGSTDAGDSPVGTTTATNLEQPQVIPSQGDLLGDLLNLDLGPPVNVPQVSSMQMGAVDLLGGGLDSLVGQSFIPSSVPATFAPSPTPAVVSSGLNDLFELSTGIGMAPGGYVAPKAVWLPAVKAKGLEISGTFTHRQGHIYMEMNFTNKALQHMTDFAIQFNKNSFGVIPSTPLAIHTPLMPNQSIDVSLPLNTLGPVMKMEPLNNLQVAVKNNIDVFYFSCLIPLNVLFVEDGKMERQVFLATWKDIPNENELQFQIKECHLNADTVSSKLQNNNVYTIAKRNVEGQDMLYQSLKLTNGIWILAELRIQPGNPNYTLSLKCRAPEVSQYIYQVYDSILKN
Integrin beta-1 (Homo sapiens) + Integrin alpha-4 (Homo sapiens), sequence (P05556 whole entry, looked up): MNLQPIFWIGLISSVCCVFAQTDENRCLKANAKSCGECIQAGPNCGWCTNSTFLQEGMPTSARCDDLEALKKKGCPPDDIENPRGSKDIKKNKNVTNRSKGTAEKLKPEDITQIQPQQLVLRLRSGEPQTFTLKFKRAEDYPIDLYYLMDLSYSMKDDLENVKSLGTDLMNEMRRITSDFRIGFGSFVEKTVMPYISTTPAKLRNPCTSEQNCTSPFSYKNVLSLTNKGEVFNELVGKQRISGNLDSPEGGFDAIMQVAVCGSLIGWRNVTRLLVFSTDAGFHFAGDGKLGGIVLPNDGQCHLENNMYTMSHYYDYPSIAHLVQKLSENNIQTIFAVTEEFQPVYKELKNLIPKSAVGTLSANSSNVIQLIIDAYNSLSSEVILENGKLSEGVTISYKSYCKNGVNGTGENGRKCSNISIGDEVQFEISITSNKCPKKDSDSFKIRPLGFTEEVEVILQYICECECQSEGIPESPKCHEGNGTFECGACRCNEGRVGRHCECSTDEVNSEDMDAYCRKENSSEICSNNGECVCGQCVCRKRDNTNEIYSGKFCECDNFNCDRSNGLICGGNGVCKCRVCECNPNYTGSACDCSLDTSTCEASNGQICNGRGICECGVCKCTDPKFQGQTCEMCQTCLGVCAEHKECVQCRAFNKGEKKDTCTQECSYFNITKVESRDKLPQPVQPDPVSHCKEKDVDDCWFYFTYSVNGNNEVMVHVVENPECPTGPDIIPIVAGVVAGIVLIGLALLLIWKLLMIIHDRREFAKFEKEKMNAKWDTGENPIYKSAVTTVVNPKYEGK
Integrin beta-1 (Homo sapiens) + Integrin alpha-4 (Homo sapiens), sequence (P13612 whole entry, looked up): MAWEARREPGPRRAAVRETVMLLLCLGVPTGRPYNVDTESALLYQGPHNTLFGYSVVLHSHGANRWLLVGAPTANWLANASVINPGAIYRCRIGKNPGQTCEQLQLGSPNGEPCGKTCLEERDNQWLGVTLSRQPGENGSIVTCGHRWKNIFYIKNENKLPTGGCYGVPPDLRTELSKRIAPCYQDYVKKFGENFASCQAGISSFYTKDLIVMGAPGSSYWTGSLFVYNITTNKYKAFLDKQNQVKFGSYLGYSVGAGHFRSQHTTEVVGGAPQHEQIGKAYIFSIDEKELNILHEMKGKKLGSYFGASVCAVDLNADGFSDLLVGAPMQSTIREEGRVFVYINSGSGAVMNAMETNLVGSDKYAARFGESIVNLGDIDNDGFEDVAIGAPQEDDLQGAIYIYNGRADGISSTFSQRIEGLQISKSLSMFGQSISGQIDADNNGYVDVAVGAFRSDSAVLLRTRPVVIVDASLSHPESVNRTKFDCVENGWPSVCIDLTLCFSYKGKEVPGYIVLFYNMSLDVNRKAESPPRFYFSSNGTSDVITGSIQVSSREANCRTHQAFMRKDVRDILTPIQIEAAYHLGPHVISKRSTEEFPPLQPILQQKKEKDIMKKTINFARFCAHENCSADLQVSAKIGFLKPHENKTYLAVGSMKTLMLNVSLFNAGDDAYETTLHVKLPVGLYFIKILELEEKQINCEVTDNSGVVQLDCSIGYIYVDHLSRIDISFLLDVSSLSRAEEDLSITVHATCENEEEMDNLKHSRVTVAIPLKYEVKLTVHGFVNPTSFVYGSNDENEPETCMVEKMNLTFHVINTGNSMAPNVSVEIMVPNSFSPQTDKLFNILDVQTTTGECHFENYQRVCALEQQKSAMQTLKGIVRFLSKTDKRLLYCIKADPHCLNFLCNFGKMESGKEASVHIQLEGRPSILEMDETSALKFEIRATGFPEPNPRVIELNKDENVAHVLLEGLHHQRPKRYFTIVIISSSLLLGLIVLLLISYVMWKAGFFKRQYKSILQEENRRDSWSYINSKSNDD
Beta-2 adrenergic receptor (Homo sapiens), sequence (P07550 whole entry, looked up): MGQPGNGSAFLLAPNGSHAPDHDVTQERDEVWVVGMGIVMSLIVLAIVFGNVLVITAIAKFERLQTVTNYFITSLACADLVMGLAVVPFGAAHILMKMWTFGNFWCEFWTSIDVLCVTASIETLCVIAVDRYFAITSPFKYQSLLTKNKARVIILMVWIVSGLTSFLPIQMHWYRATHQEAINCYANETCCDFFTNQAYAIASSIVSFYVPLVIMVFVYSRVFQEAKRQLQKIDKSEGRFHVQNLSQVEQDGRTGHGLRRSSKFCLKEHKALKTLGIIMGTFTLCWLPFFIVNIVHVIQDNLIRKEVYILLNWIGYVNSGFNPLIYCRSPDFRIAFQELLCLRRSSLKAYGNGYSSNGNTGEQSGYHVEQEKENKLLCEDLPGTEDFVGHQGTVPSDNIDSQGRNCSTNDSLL
Beta-adrenergic receptor kinase 1 (Homo sapiens), sequence (P25098 whole entry, looked up): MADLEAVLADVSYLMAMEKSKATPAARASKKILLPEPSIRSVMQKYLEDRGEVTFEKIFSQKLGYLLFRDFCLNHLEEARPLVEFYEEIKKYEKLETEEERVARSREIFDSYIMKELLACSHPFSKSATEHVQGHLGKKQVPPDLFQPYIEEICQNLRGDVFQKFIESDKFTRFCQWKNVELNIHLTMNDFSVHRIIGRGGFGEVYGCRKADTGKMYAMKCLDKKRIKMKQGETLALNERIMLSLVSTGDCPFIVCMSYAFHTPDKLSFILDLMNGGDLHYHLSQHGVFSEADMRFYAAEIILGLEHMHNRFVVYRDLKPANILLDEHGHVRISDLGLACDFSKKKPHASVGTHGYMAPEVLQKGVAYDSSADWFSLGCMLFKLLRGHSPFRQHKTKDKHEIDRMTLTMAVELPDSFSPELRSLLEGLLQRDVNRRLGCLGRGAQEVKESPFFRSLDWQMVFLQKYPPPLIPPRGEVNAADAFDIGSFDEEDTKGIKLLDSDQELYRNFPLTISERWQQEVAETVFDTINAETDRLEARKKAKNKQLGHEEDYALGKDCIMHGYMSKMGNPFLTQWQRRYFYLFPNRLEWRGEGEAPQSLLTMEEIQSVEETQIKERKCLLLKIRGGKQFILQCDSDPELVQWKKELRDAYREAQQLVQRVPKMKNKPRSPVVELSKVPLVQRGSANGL

Take `C[C@]12CC[C@@H]3c4ccc(O)cc4CC[C@H]3[C@@H]1CC[C@@H]2O`: in experiment [1], the percent of DMSO control GFP is 98.8% (inactive). Moreover, the GFP response vs DMSO in experiment [2] was 105% (inactive); in [4], 132% (inactive). Also, in experiment [3], the percent response of DMSO control was 98.2% (inactive). Moreover, the GFP response, % of DMSO in [5] was 98.6% (inactive). Moreover, in [6], the double positive events is 63%. Further, in [6], the vesicle binding response is 186% (inactive). The inhibition was 5.41% (inactive) in experiment [7], 21.6% (inactive) in experiment [11] and 4% (inactive) in [15]. In addition, the superoxide response (% of plate) in [8] was 97.8% (inactive). For the same compound, in [9], the aptamer binding inhibition is 1% (inactive). Moreover, the figures for the response in [10] and in [12] were -1.92% (inactive) and 2.25% (inactive), respectively. Besides, the binding (% of control) in [13] is 103% (inactive). In addition, the efflux inhibition (fraction of control) in [14] was 0.68 (active). The differentiation response in experiment [16] is 9.54% (inactive).
In the case of `CC1(C)O[C@@H]2C[C@H]3[C@@H]4C[C@H](F)C5=CC(=O)C=C[C@]5(C)[C@@]4(F)[C@@H](O)C[C@]3(C)[C@]2(C(=O)CO)O1`, in [1], the percent of DMSO control GFP is 102% (inactive). The GFP response vs DMSO in experiment [2] and in experiment [4] was 102% (inactive) each time. In [3], the percent response of DMSO control is 105% (inactive). Further, the GFP response, % of DMSO in experiment [5] is 111% (inactive). In addition, the double positive events in experiment [6] worked out at 57.8%. Besides, the vesicle binding response in experiment [6] was 113% (inactive). Further, the inhibition in experiment [7] is -5.11% (inactive); in [11], -10.8% (inactive); in experiment [15] it was 19% (inactive). In experiment [8], the superoxide response (% of plate) was 103% (inactive). The aptamer binding inhibition in experiment [9] was 1% (inactive). Besides, the figures for the response in experiment [10] and in [12] were 6.68% (inactive) and 0.85% (inactive), respectively. Further, in experiment [13], the binding (% of control) was 104% (inactive). In addition, the efflux inhibition (fraction of control) in experiment [14] is -0.025 (inactive). Further, the differentiation response in experiment [16] was -8.96% (inactive).
For the compound `Fc1ccc(NC(=S)Nc2ccccc2Cl)cc1`, the percent of DMSO control GFP in experiment [1] is 91.1% (inactive). Further, the GFP response vs DMSO in experiment [2] was 133% (inactive); in [4], 78.7% (inactive). Besides, the percent response of DMSO control in experiment [3] is 106% (inactive). In addition, the GFP response, % of DMSO in [5] is 93.1% (inactive). In [6], this compound returned a double positive events of 63.7%. The vesicle binding response in experiment [6] was 235% (inactive). Moreover, the inhibition in experiment [7] was 20% (inactive); in experiment [11], 10.1% (inactive); in experiment [15], 12% (inactive). The superoxide response (% of plate) in [8] was 91.9% (inactive). For the same compound, in experiment [9], the aptamer binding inhibition was 3% (inactive). Further, the response in [10] was -6.11% (inactive); in experiment [12], 0.15% (inactive). In experiment [13], the binding (% of control) was 102% (inactive). Besides, in experiment [14], the efflux inhibition (fraction of control) is 0.37 (inactive). For the same compound, in experiment [16], the differentiation response is -1.64% (inactive).
In the case of `CC(C)(C)C(=O)Nc1cccc(OC(F)(F)C(F)Cl)c1` (stereo not drawn), the percent of DMSO control GFP in experiment [1] was 105% (inactive). The results for the GFP response vs DMSO in [2] and in experiment [4] were 106% (inactive) and 107% (inactive), respectively. In addition, in experiment [3], the percent response of DMSO control is 105% (inactive). Also, the GFP response, % of DMSO in experiment [5] is 113% (inactive). This compound showed a double positive events in experiment [6] of 66.2%. In experiment [6], the vesicle binding response is 212% (inactive). Further, the inhibition was 25.3% (inactive) in experiment [7], 8.53% (inactive) in experiment [11] and 5% (inactive) in [15]. In experiment [8], the superoxide response (% of plate) is 105% (inactive). Moreover, the aptamer binding inhibition in experiment [9] is 4% (inactive). The values for the response in experiment [10] and in [12] were -32.2% (inactive) and 18.4% (active), respectively. Besides, in [13], the binding (% of control) was 99.5% (inactive). For the same compound, the efflux inhibition (fraction of control) in experiment [14] is -0.04 (inactive). The differentiation response in experiment [16] is 11.8% (inactive).
